CYP2C19 act: human CYP2C19 activators, primary screen, biochemical, luminescence. Cytochrome P450 2C19 (Homo sapiens), P33261. recombinant CYP2C19, luciferin-H EGE luminescence; stronger effect = higher value; 0 = fully inhibited enzyme, 1 = untreated enzyme. activation factor at 5 µM. 96,000 tested, under 10 active;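 active means activation factor of at least 2 at 5 µM in the primary screen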;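 further: 0 = wells with 2.5 mM tranylcypromine and 1 = vehicle-only wells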
D1 allo mod: D1 CRE-luciferase signal change, two-sided – cell-based, HEK293 D1, dopamine EC30, D1 allosteric modulator project, primary screen; 58,000 tested, 5.9% active; dopamine EC30 potentiation; actives deviate in either direction; D(1A) dopamine receptor (Homo sapiens), P21728; AID 641, 2007; B-score at 10 µM;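 active means luminescence count or its row- and column-corrected plate score outside the 99.7% band of the plate's sample wells, on either side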
CYP2C9 activ: human CYP2C9 activators, primary screen, biochemical, luminescence; Cytochrome P450 2C9 (Homo sapiens), P11712; recombinant CYP2C9, luciferin-H conversion; stronger effect = higher value; factor 1 = untreated enzyme, 0 = blocked; activation factor at 5 µM; 96,000 tested, 1.4% active;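 active means activation factor of 2 or more for CYP2C9 at a 5 µM dose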;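 further: 0 = sulfaphenazole-blocked wells and 1 = vehicle-only wells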
CYP2C19 inh: blockers of cytochrome P450 2C19 activity – biochemical, luminescence, ADME assay, primary screen. inhibition, % at 5 µM. P33261. 96,000 tested, 21% active. CYP2C19 Supersomes, luciferin-H EGE luminescence, 30 min;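 active means CYP2C19 inhibition above a set limit at 5 µM in the primary screen, cut at about 50% in these data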;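 further: plate controls were negative control wells for no effect and 2.5 mM tranylcypromine positive control for full effect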
DAT uptake mod: changed hDAT dopamine uptake under cocaine IC80, either direction, primary screen, cocaine antagonist project, cell-based, LLC-PK1 hDAT, [14C]-dopamine uptake, MLSMR. B-score at 10 µM. LLC-PK1 hDAT cells, [14C]-dopamine uptake with cocaine IC80; actives deviate in either direction. 110,000 tested, 1.3% active;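 active means Z score or B-score, a plate-position-corrected score, falls beyond the plate's 99.7% confidence bounds, in either direction; inactive means both scores lie inside the 99.7% bounds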;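 further: scored against the spread of the other compound wells on the same plate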
Target sequence (Q01959 whole entry, looked up): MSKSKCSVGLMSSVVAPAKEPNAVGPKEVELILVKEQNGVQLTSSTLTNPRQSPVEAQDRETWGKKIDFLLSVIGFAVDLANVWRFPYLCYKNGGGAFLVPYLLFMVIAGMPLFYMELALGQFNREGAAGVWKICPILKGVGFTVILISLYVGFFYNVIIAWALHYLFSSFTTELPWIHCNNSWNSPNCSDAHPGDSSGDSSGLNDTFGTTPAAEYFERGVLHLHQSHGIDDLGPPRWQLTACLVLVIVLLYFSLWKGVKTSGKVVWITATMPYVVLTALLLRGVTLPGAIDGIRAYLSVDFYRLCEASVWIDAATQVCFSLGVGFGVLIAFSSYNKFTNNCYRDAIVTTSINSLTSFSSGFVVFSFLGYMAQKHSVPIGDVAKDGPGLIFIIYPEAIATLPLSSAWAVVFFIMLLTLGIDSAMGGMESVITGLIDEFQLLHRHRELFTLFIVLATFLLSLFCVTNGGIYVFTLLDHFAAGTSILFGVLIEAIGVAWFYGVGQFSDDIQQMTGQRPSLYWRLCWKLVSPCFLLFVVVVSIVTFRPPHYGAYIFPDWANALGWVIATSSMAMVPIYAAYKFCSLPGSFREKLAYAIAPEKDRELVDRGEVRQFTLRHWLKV
CYP2C9 inhib: blockers of cytochrome P450 2C9 activity – biochemical, luminescence, ADME assay, primary screen | P11712 | CYP2C9 Supersomes, luciferin-H conversion | inhibition, % at 5 µM | 96,000 tested, 20% active;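 active means blocking of liver enzyme CYP2C9 beyond about 50% at 5 µM, limit read from the data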
Active calls of the source: *; . = not tested or not shown. Compounds with a hit are over-represented: about 28% of the library has one in this group of screens.

SMILES	CYP2C19 act	D1 allo mod	CYP2C9 activ	CYP2C19 inh	DAT uptake mod	CYP2C9 inhib
CC(C)c1ccccc1OCCCCCNCCO	0.4	.	1	59*	1.1	-4
Cn1c(N)c(C(=O)COC(=O)Cn2cc(C(F)(F)F)ccc2=O)c(=O)n(C)c1=O	1	.	0.9	-2	1	10
Cc1ccccc1NC(=O)CN1C(=O)COc2ccc(Cl)cc21	0	-1.5	0.4	97*	0.039	55*
CCOC(=O)N1CCN(C(=O)CN(Cc2ccccc2)S(=O)(=O)c2ccc(OC)c(C)c2)CC1	0.4	-0.11	0.7	64*	0.63	27
Cc1ccc(Oc2ncc(CN3CCOCC3)s2)cc1	0.2	.	0.8	79*	-0.62	21
O=C(Nc1nc2cc(Cl)ccc2s1)C1CCCN(S(=O)(=O)c2cccc3cccnc23)C1 (stereo not given)	0.9	.	2.1*	7	0.88	-106
O=C(CSc1nnnn1-c1ccc(Cl)cc1)N1CCc2ccccc2C1	0.3	-0.096	0.6	74*	0.86	37
O=C(O)c1ccc2c3c(ncnc13)-c1ccccc1C2=O	0.9	-0.34	1	14	.	-1
O=C(C1CCC1)N1CCc2cc(S(=O)(=O)NCc3ccccn3)ccc21	0.9	.	0.4	14	1.3	58*
CC(CN1CCCCC1)OC(=O)C1c2ccccc2Oc2ccccc21 (stereo not given)	0.3	.	1.2	72*	0.55	-17
COc1cc(-c2ccc(NC(=O)CN3CCCCC3)c(OC)c2)ccc1NC(=O)CN1CCCCC1	.	-0.63	.	.	.	.
Cc1ccc2nc(NC(=O)C3CCCN(S(=O)(=O)c4cccc5nsnc45)C3)sc2c1 (stereo not given)	0.5	0.23	0.5	50	0.17	52*
Cc1ccc2nc(SCC(=O)Nc3c(C)n(C)n(-c4ccccc4)c3=O)[nH]c2c1	1.1	1.4	0.9	-8	-0.44	6
CCN(CC)CCn1c(NCc2cccc(OC)c2)nc2ccccc21	0.7	-0.18	1	32	2.3	0
CC(=O)Nc1ccc(Nc2ncnc3c2cnn3-c2cccc(C)c2)cc1	0.9	-1	0.9	9	1	10
COc1ccc(/C=C(/C(=O)c2ccc(Cl)cc2Cl)n2cncn2)cc1	0.2	.	0.1	77*	0.49	91*
CCCCC(=O)Nc1ccnc(-c2cccnc2)n1	0	.	0.2	98*	0.41	76*
O=C(NCCN1CCC(Cc2ccccc2)CC1)C1CCCN(S(=O)(=O)c2cnc[nH]2)C1 (stereo not given)	1.1	0.2	0.9	-6	.	8
Cc1ccc(S(=O)(=O)N2CCN(CC(=O)NC3CCCc4ccccc43)CC2)c(C)c1 (stereo not given)	0.5	.	1	52*	1.3	-4
CCOC(=O)c1ccc(NC(=S)Nc2ccccc2N)cc1	.	.	.	.	1.3	.
CCOC(=O)N1CCN(C(=O)C2CCCN(Cc3nc(-c4ccc(Cl)cc4)oc3C)C2)CC1 (stereo not given)	1	-2.6	1.1	3	.	-10
CC1(C)Oc2ccc(C(=O)N3CCCCC3)cc2N(CC(=O)NCc2ccccc2)C1=O	1	0.43	0.8	2	1	23
CC(C)C(=O)N1CCN(c2ccc(NC(=O)c3cccs3)cc2)CC1	.	.	.	.	-0.78	.
Cc1ccnc(NC(=O)C23CC4CC(CC(C4)C2)C3)c1	0.1	0.19	0.8	94*	0.43	17
O=C1CC(C(=O)Nc2nccs2)C(c2ccccc2)O1 (stereo not given)	0.1	-2.3	0.4	87*	-0.071	60*
SMILES	CYP2C19 act	D1 allo mod	CYP2C9 activ	CYP2C19 inh	DAT uptake mod	CYP2C9 inhib
CCN(C(=O)COC(=O)c1cc(C)n(-c2ccc(F)cc2)c1C)C1CCS(=O)(=O)C1 (stereo not given)	0.8	0.66	0.9	15	-0.044	12
CC(C)OC(=O)c1nnn(-c2nonc2N)c1CSc1ccccn1	0.3	1.5	0.4	74*	-0.61	57*
COc1ccc(-c2nc(CNS(=O)(=O)c3cc(OC)ccc3OC)cs2)cc1	0.3	0.019	0.3	70*	-0.54	72*
Cc1nn(-c2ccccc2)c(C)c1C(=O)OC/C(O)=C(\C#N)c1nc2ccccc2[nH]1	0.4	-2.1	0.4	62*	-7.9*	64*
COc1cc(S(=O)(=O)NCc2cccnc2)c(OC)cc1Br	0.9	.	0.9	14	0.21	12
COc1ccc(NC(=O)c2cnc3ccccn3c2=O)cc1OC	.	0.14	.	.	.	.
O=C1CSC(c2ccccn2)N1c1ccc(Cl)c(Cl)c1 (stereo not given)	0.4	.	0.9	63*	-0.46	9
Cc1cc(Cl)ccc1OCc1nc(-c2ccc(O)cc2)n[nH]1	0	0.73	0.1	97*	.	94*
CCCNC(=O)CCn1c(-c2ccc(C)cc2)cc(C(=O)OCC)c1C	0.3	.	0.4	66*	2.6	62*
CC(C)(C)NC(=O)CN(C(=O)CNS(=O)(=O)c1ccccc1)c1ccc2c(c1)OCCO2	0.8	.	0.8	16	0.068	21
COc1cc(-c2nnc3sc(-c4cccs4)nn23)cc(OC)c1OC	0.3	1	0.2	70*	-0.22	80*
CN(c1ccccc1C(=O)Nc1ccccc1C(=O)NCc1ccco1)S(C)(=O)=O	0.7	-0.8	0.5	29	0.55	47
CCOc1cc(C2NC(=O)NC(C)=C2C(=O)OC(C)CC)cc(Br)c1O (stereo not given)	0.7	1.6	0.7	28	-0.44	32
COc1cccc(C2NC(=O)NC(C)=C2C(=O)Nc2cccc(C)c2C)c1 (stereo not given)	0.9	-0.038	1	12	-0.52	2
O=C(O)CCc1ccc(-c2ccc(F)cc2)n1Cc1ccco1	0.4	-0.39	0.9	57*	2	9
CCOC(=O)c1c(NC(=O)c2nn(CC)cc2Br)c(C#N)nn1-c1ccccc1	0.4	2.5	0.5	64*	-1	50
O=C(c1cnn2c(C(F)(F)F)cc(-c3ccco3)nc12)N1CCCc2ccccc21	1	0.23	1.1	4	1.9*	-6
O=C(Nn1c(=O)[nH]c2ccccc2c1=O)c1ccco1	1.1	.	0.9	-14	0.062	11
Oc1ccc2ccccc2c1C=Nc1ccccc1-c1nc2ccccc2[nH]1	0.6	.	0.1	45	1.1	95*
NNC(=O)c1cnn(Cc2ccccc2)c1N	.	.	.	.	-0.81	.
c1ccc(CCCNc2ncnc3nc[nH]c23)cc1	0.9	-0.7	1	11	0.66	2
Cc1cc(-c2nnc(-c3ccccc3)c(-c3ccccc3)n2)c(C)o1	0.8	1.1	0.3	24	1.1	71*
